# Experimental data: the supplement of paper PMC11555231
# Biological target: PADI4, Q9UM07
# Test: log2 enrichment score relative to parent PADI4_3 peptide (binding to PADI4); higher = tighter binding than parent
# Details: CaCl2: 10 mM
# Method in brief: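 Sequencing of input and eluted pools from a single triplicate round gave log2 enrichment (bound over input), expressed relative to parent as a mean with standard deviation. The NNK-randomised cyclic peptide mRNA-display library carried a C-terminal HA tag and had methionine reassigned to N-methyl-alanine. Selection was against bead-immobilised biotinylated His-tagged human PADI4 (100 nM) in HEPES/NaCl buffer with 10 mM CaCl2, DTT, Tween and blockers, washed over 10–12 h at RT.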
# Chain of PADI4, Q9UM07 (Q9UM07 whole entry): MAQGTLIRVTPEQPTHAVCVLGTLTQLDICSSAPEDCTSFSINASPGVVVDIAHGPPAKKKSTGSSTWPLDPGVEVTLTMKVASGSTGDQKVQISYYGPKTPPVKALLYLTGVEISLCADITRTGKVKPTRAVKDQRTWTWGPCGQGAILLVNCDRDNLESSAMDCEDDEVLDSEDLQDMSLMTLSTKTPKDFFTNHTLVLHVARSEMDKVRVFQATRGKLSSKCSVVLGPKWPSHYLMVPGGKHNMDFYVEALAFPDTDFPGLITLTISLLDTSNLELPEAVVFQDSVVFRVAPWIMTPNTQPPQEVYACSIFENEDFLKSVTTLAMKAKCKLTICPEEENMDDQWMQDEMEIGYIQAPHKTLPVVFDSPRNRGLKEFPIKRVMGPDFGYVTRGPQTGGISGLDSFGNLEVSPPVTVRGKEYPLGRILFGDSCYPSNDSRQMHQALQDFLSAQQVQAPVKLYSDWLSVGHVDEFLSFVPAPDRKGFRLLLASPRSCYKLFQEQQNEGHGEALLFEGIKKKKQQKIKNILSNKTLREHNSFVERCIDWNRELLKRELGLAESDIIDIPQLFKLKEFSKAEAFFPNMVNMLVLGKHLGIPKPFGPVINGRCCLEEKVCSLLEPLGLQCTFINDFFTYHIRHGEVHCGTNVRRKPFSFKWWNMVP
row,Binder,log2 enrichment score
1,YRDHHYTHPKYCG [PADI4_3_R7T R7T],-1.3
2,YRDSHYRHPKYCG [PADI4_3_H4S H4S],-2.9
3,YRDHHTRHPKYCG [PADI4_3_Y6T Y6T],-2.52
4,YRSHHYRHPKYCG [PADI4_3_D3S D3S],-3.9
5,YRDHHYRTPKYCG [PADI4_3_H8T H8T],-3.89
6,YRDHTYRHPKYCG [PADI4_3_H5T H5T],-3.62
7,YTDHHYRHPKYCG [PADI4_3_R2T R2T],-1.69
8,YRDHHYRHTKYCG [PADI4_3_P9T P9T],-1.92
9,YRDHHYRHPKTCG [PADI4_3_Y11T Y11T],-3.95
10,YRDHHYRHPTYCG [PADI4_3_K10T K10T],0.237
11,YRDTHYRHPKYCG [PADI4_3_H4T H4T],-3.53
12,YRTHHYRHPKYCG [PADI4_3_D3T D3T],-3.58
13,YRDHHYRHPKSCG [PADI4_3_Y11S Y11S],-4.12
